Compounds without any hit were thinned out: in the full panel of roughly 79,000, 15% have a hit. Unmarked numbers belong to inactive results. Calls of active or inactive are those of the source. No stated cut-off is given here; in the data, active means growth inhibition above about 70%; inactive means the rest.

The record followed here is PubChem BioAssay (NCI).

Assay [1] in a line: NCI Yeast Anticancer Drug Screen. Data for the rad50 strain (AID 155).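 Further: 0% = growth of vehicle-only cultures of the same strain.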 The following applies: S. cerevisiae rad50 strain growth inhibition; at 50.0 µM; hits give high values. The gist of the method: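 Compounds were tested on a yeast strain with an engineered DNA damage repair alteration; the reported value is growth inhibition normalised to vehicle treatment.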
The nature of assay [2]: NCI Yeast Anticancer Drug Screen. Data for the mec2-1 strain (AID 157). To be noted: S. cerevisiae mec2-1 strain, at 50.0 µM, hits give high values. The method in brief: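 mec2-1 yeast strain, carrying an alteration in DNA damage repair or cell cycle control, was exposed to compounds; growth inhibition was measured relative to vehicle-treated controls.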
Assay [3] in a line: NCI Yeast Anticancer Drug Screen. Data for the sgs1 mgt1 strain (AID 161).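 Further: 0% = growth of cultures given vehicle only.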 The following applies: S. cerevisiae sgs1 mgt1 strain, at 50.0 µM, hits give high values. The gist of the method:
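Compounds are added to genetically altered yeast, and growth is compared with cultures given vehicle alone to give percent inhibition.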

Assay [4] in a line: NCI Yeast Anticancer Drug Screen. Data for the cln2 rad14 strain (AID 165).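 Further: 0% = growth equal to vehicle treated cultures.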 To be noted: S. cerevisiae cln2 rad14 strain, at 50.0 µM, hits give high values. The gist of the method: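 Yeast carrying cln2 and rad14 alterations (cell cycle control and DNA damage repair) were exposed to compounds. Growth inhibition was measured against vehicle-treated controls.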
The nature of assay [5]: NCI Yeast Anticancer Drug Screen. Data for the bub3 strain (AID 167). To be noted: S. cerevisiae bub3 mutant strain, at 50.0 µM, hits give high values. The gist of the method: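 Growth of a checkpoint-deficient yeast mutant is measured after compound exposure. Values represent inhibition relative to vehicle.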
A short description of assay [6]: NCI Yeast Anticancer Drug Screen. Data for the mlh1 rad18 strain (AID 175). To be noted: S. cerevisiae mlh1 rad18 strain growth inhibition; at 50.0 µM; hits give high values. The method in brief:
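Growth inhibition of the yeast strain was measured after compound exposure and expressed relative to vehicle-treated controls. The strain carries defined defects in DNA damage repair.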

`COc1ccc(OC)c(NC(=O)CCCC(=O)C(C#N)c2ccccc2C)c1` (stereo unspecified): the growth inhibition in assay [1] is 13.1%; in assay [2], -4.9%; in assay [3], -3.15%; in assay [4] it was 11.2%; in assay [5] it was 0.2%; in assay [6] it was 2.05%.

As to `O=C(Nc1cccc(Cl)c1)OCc1ccccn1`, the growth inhibition in assay [1] was 37.6%; in assay [2], 8.15%; in assay [3], 6.9%; in assay [4], -21.5%; in assay [5], -0.95%; in assay [6], 22.1%.

Turning to `COc1ccc(OC)c(CNc2ccc(C(=O)O)cc2)c1`, the growth inhibition is 11.4% in assay [1]; -1.25% in assay [2]; 15% in assay [3]; -1.9% in assay [4]; 6.75% in assay [5]; 29.6% in assay [6].

As to `O=C(c1ccccc1O)N1CCCCC1`, the growth inhibition was 32.1% in assay [1]; 25.2% in assay [2]; 12.5% in assay [3]; 13.9% in assay [4]; 16.6% in assay [5]; 11.3% in assay [6].

For the compound `CNC(=O)N(Cl)c1ccc(Cl)cc1`, the growth inhibition is 5.45% in assay [1]; 12.9% in assay [2]; 1.9% in assay [3]; -26.6% in assay [4]; 7.45% in assay [5]; -0.25% in assay [6].

In the case of `CCCCCCCCCCCCCCCCCCOCCCCCC`, the growth inhibition is -8.65% in assay [1]; -30.1% in assay [2]; -19.8% in assay [3]; 4.2% in assay [4]; -10.3% in assay [5]; -7.55% in assay [6].

Consider `COC(=O)[C@H]1O[C@H]1c1cccc[n+]1[O-]`, for which the growth inhibition is 10.1% in assay [1]; -2.4% in assay [2]; 3.9% in assay [3]; -24.6% in assay [4]; 9.3% in assay [5]; -0.9% in assay [6].

`CCOC(=O)C(F)(F)C(F)(F)C(F)(F)F`: the growth inhibition in assay [1] was 5.45%; in assay [2] it was -16.4%; in assay [3], 9.1%; in assay [4], 10.9%; in assay [5] it was -5.55%; in assay [6], 11.8%.

In the case of `CC(C)=CCc1c(O)ccc2ccc(=O)oc12`, the growth inhibition is 21.6% in assay [1]; 20.1% in assay [2]; 10.2% in assay [3]; 17.9% in assay [4]; 7.3% in assay [5]; 29.4% in assay [6].

As to `C=C(C)C(=O)OC1CC2(C)OC2CC(OC(C)=O)/C(C)=C/C2OC(=O)C(=C)C21` (stereo unspecified), the growth inhibition in assay [1] is 20.8%; in assay [2], 49.7%; in assay [3] it was 31.7%; in assay [4] it was 39.5%; in assay [5], 46.6%; in assay [6], -7.5%.

Turning to `C=C1C(=O)OC2C[C@@]3(C)CCCC(=C)C3CC12` (stereo partly specified), the growth inhibition was 21.4% in assay [1]; 21.1% in assay [2]; 32.1% in assay [3]; 28.6% in assay [4]; 20.6% in assay [5]; 13% in assay [6].

Turning to `O=c1/c(=C\C=C\c2ccccc2)sc2n1CCN=2`, the growth inhibition in assay [1] is -15.7%; in assay [2], -40.6%; in assay [3], -11.3%; in assay [4], -10.8%; in assay [5], -22.2%; in assay [6] it was -13.5%.

Regarding `CC1CCC(O)CC1C` (stereo unspecified), the growth inhibition in assay [1] was -17.9%; in assay [2], -24.6%; in assay [3] it was -57%; in assay [4] it was 27.2%; in assay [5] it was -33.6%; in assay [6], -10.1%.

Consider `CC(=O)OCC1OC(n2ncnc2CBr)C(OC(C)=O)C(OC(C)=O)C1OC(C)=O` (stereo unspecified), for which the growth inhibition is 30% in assay [1]; -3.4% in assay [2]; 12.4% in assay [3]; 8.45% in assay [4]; -4.8% in assay [5]; 10.6% in assay [6].

With `CC1(C)c2ccccc2C(=O)c2ccccc21`, the growth inhibition in assay [1] was 8.1%; in assay [2], 6.65%; in assay [3] it was 2.6%; in assay [4], -4.6%; in assay [5], -2.75%; in assay [6] it was 5.45%.

As for `N#Cc1cc(F)c(N)c(F)c1`, the growth inhibition was -2.25% in assay [1]; 7.95% in assay [2]; 2.2% in assay [3]; 9.95% in assay [4]; -0.35% in assay [5]; 3.8% in assay [6].

As to `CC1c2c(cc(=O)n(C)c2O)C(=O)N1C` (stereo unspecified), the growth inhibition in assay [1] is 2.15%; in assay [2] it was 0.7%; in assay [3] it was -7.85%; in assay [4], -6.2%; in assay [5], -9%; in assay [6], -2.85%.

With `COc1ccc2c(c1OC)C(Cc1ccccc1)N1CCc3cc4c(cc3C1C2)OCO4` (stereo unspecified), the growth inhibition in assay [1] is 21.4%; in assay [2], 59%; in assay [3], 48%; in assay [4] it was 50.8%; in assay [5] it was 51.6%; in assay [6], 77.8% (active).

As to `CCOc1ccc(NC(=O)Oc2ccc(-c3ccccc3)cc2)cc1`, the growth inhibition in assay [1] is 15.8%; in assay [2], 33.5%; in assay [3], 24.4%; in assay [4] it was -12%; in assay [5] it was 56.7%; in assay [6], 48.1%.

As for `COC1OC2COC(c3ccccc3)OC2C(NC(C)=O)C1OC(C)=O` (stereo unspecified), the growth inhibition in assay [1] was 4.6%; in assay [2], 17.7%; in assay [3] it was 8.9%; in assay [4] it was 9.9%; in assay [5], -12.5%; in assay [6] it was -13.1%.

Turning to `Cc1ccc(NC(=S)SCc2ccc([N+](=O)[O-])cc2)cc1C`, the growth inhibition is 16.5% in assay [1]; 14.8% in assay [2]; 8.6% in assay [3]; -8.9% in assay [4]; 12.9% in assay [5]; 2.95% in assay [6].
